Data published in PubChem BioAssay AID1159580 (chemical genetic matrix, 2015).
Hit rate of the full screen: of about 5,500 compounds, about 2,000 (36%) were called active. Another 18% or so got no clear call; they are omitted. Rule as the data show it: active = normalized growth mostly below about 0.91 (no sharp cut-off); inconclusive = no clear call, values can overlap the other calls; inactive = mostly above about 0.92. The list shows a part of the results.

Assay: chemical genetic growth profiling, strain panel (AID 1159580);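 also: tested at 20 µM; growth read once vehicle control cultures reached saturation at 30 °C; 1 = growth at the plate median or of vehicle wells; lower values mean less growth of the strain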
Settings: growth OD

Measured: normalized growth

NS(=O)(=O)c1cc2c(cc1C(F)(F)F)NC(Cc1ccccc1)NS2(=O)=O (centres undefined)
inactive: S. cerevisiae deletion strains, locus YJR066W, strain TOR1, active compounds read low 0.949 | S. cerevisiae deletion strains, locus YKL009W, strain mrt4, active compounds read low 0.983 | S. cerevisiae deletion strains, locus YKL068W, active compounds read low 1 | S. cerevisiae deletion strains, locus YKL085W, strain MDH1 (second series), active compounds read low 0.999 | S. cerevisiae deletion strains, locus YKL085W, strain MDH1, active compounds read low 0.999 | S. cerevisiae deletion strains, locus YKL160W, strain elf1, active compounds read low 0.977 | S. cerevisiae deletion strains, locus YKL190W, strain CNB1, active compounds read low 1 | S. cerevisiae deletion strains, locus YKR001C, strain vps1, active compounds read low 0.982 | S. cerevisiae deletion strains, locus YKR026C, strain gcn3, active compounds read low 0.998 | S. cerevisiae deletion strains, locus YKR091W, strain srl3, active compounds read low 0.982 | S. cerevisiae deletion strains, locus YLL001W, strain dnm1, active compounds read low 0.981 | S. cerevisiae deletion strains, locus YLL026W, active compounds read low 0.991 | S. cerevisiae deletion strains, locus YLL041C, strain sdh2, active compounds read low 0.985 | S. cerevisiae deletion strains, locus YLR027C, strain aat2, active compounds read low 0.985 | S. cerevisiae deletion strains, locus YLR039C, strain RIC1, active compounds read low 1.04 | S. cerevisiae deletion strains, locus YLR058C, strain SHM2, active compounds read low 1 | S. cerevisiae deletion strains, locus YLR102C, strain apc9, active compounds read low 1.01 | S. cerevisiae deletion strains, locus YLR113W, strain HOG1, active compounds read low 0.983 | S. cerevisiae deletion strains, locus YLR221C, strain rsa3, active compounds read low 0.973 | S. cerevisiae deletion strains, locus YLR258W, strain gsy2, active compounds read low 0.993 | S. cerevisiae deletion strains, locus YLR262C, strain YPT6 (second series), active compounds read low 0.987 | S. cerevisiae deletion strains, locus YLR262C, strain YPT6, active compounds read low 1.01 | S. cerevisiae deletion strains, locus YLR268W, strain sec22, active compounds read low 0.999 | S. cerevisiae deletion strains, locus YLR320W, strain mms22, active compounds read low 0.957 | S. cerevisiae deletion strains, locus YLR330W, strain CHS5, active compounds read low 1.01 | S. cerevisiae deletion strains, locus YLR342W, strain FKS1 (second series), active compounds read low 1.06 | S. cerevisiae deletion strains, locus YLR342W, strain FKS1, active compounds read low 0.988 | S. cerevisiae deletion strains, locus YLR357W, strain rsc2, active compounds read low 0.978 | S. cerevisiae deletion strains, locus YLR370C, strain arc18, active compounds read low 0.983 | S. cerevisiae deletion strains, locus YLR371W, strain rom2, active compounds read low 1.01 | S. cerevisiae deletion strains, locus YLR384C, strain iki3, active compounds read low 0.986 | S. cerevisiae deletion strains, locus YLR418C, strain cdc73, active compounds read low 1.01 | S. cerevisiae deletion strains, locus YML016C, strain PPZ1, active compounds read low 1.01 | S. cerevisiae deletion strains, locus YML032C, strain rad52, active compounds read low 0.983 | S. cerevisiae deletion strains, locus YML120C, strain ndi1, active compounds read low 0.981 | S. cerevisiae deletion strains, locus YML124C, strain tub3, active compounds read low 1 | S. cerevisiae deletion strains, locus YMR058W, strain fet3, active compounds read low 0.97 | S. cerevisiae deletion strains, locus YMR078C, strain ctf18, active compounds read low 1 | S. cerevisiae deletion strains, locus YMR125W, strain sto1, active compounds read low 1.01 | S. cerevisiae deletion strains, locus YMR129W, active compounds read low 0.992 | S. cerevisiae deletion strains, locus YMR205C, strain PFK2, active compounds read low 0.978 | S. cerevisiae deletion strains, locus YMR223W, strain ubp8, active compounds read low 1.02 | S. cerevisiae deletion strains, locus YMR231W, strain pep5, active compounds read low 1 | S. cerevisiae deletion strains, locus YMR307W, strain GAS1, active compounds read low 1.06 | S. cerevisiae deletion strains, locus YNL067W, strain RPL9B, active compounds read low 0.985 | S. cerevisiae deletion strains, locus YNL071W, strain lat1, active compounds read low 0.994 | S. cerevisiae deletion strains, locus YNL153C, strain GIM3, active compounds read low 0.975 | S. cerevisiae deletion strains, locus YNL183C, strain NPR1, active compounds read low 0.927 | S. cerevisiae deletion strains, locus YNL209W, strain ssb2, active compounds read low 0.993 | S. cerevisiae deletion strains, locus YNL233W, strain BNI4, active compounds read low 0.993 | S. cerevisiae deletion strains, locus YNL248C, strain rpa49, active compounds read low 0.996 | S. cerevisiae deletion strains, locus YNL250W, strain rad50, active compounds read low 1.01 | S. cerevisiae deletion strains, locus YNL271C, strain bni1, active compounds read low 1.01 | S. cerevisiae deletion strains, locus YNL298W, strain CLA4, active compounds read low 1.02 | S. cerevisiae deletion strains, locus YNL307C, strain MCK1, active compounds read low 1.01 | S. cerevisiae deletion strains, locus YNL322C, strain KRE1 (second series), active compounds read low 0.992 | S. cerevisiae deletion strains, locus YNR049C, strain mso1, active compounds read low 0.986 | S. cerevisiae deletion strains, locus YNR052C, strain pop2, active compounds read low 1.01 | S. cerevisiae deletion strains, locus YOL006C, strain TOP1, active compounds read low 0.953 | S. cerevisiae deletion strains, locus YOL012C, strain htz1 0.78 | S. cerevisiae deletion strains, locus YOL147C, strain pex11, active compounds read low 1.01 | S. cerevisiae deletion strains, locus YOR001W, strain rrp6, active compounds read low 0.997 | S. cerevisiae deletion strains, locus YOR061W, strain CKA2, active compounds read low 1 | S. cerevisiae deletion strains, locus YOR069W, strain VPS5, active compounds read low 1.01 | S. cerevisiae deletion strains, locus YOR070C, strain gyp1, active compounds read low 0.999 | S. cerevisiae deletion strains, locus YOR080W, strain dia2, active compounds read low 0.982 | S. cerevisiae deletion strains, locus YOR083W, strain WHI5, active compounds read low 0.969 | S. cerevisiae deletion strains, locus YOR106W, strain vam3, active compounds read low 0.958 | S. cerevisiae deletion strains, locus YOR136W, strain idh2, active compounds read low 0.992 | S. cerevisiae deletion strains, locus YOR144C, strain elg1, active compounds read low 0.998 | S. cerevisiae deletion strains, locus YOR184W, strain ser1, active compounds read low 0.998 | S. cerevisiae deletion strains, locus YOR231W, strain MKK1, active compounds read low 0.987 | S. cerevisiae deletion strains, locus YOR265W, strain rbl2, active compounds read low 0.988 | S. cerevisiae deletion strains, locus YOR270C, strain vph1, active compounds read low 0.956 | S. cerevisiae deletion strains, locus YOR290C, strain snf2, active compounds read low 0.964 | S. cerevisiae deletion strains, locus YOR316C, strain cot1, active compounds read low 1.01 | S. cerevisiae deletion strains, locus YPL051W, strain arl3, active compounds read low 0.998 | S. cerevisiae deletion strains, locus YPL055C, strain LGE1, active compounds read low 0.934 | S. cerevisiae deletion strains, locus YPL078C, strain atp4, active compounds read low 0.988 | S. cerevisiae deletion strains, locus YPL106C, strain sse1, active compounds read low 0.952 | S. cerevisiae deletion strains, locus YPL240C, strain hsp82, active compounds read low 0.998 | S. cerevisiae deletion strains, locus YPL241C, strain CIN2, active compounds read low 1.01 | S. cerevisiae deletion strains, locus YPL256C, strain CLN2, active compounds read low 0.976 | S. cerevisiae deletion strains, locus YPR119W, strain clb2, active compounds read low 1.01 | S. cerevisiae deletion strains, locus YPR141C, strain kar3, active compounds read low 1.01 | S. cerevisiae deletion strains, locus YPR163C, strain tif3, active compounds read low 1.01 | S. cerevisiae deletion strains, locus YPR167C, strain met16, active compounds read low 1.01 | S. cerevisiae deletion strains, strain wtn01, active compounds read low 1.01 | S. cerevisiae strains, strain wild type, active compounds read low 1
